This is an account of results in PubChem BioAssay AID652257 (The Scripps Research Institute Molecular Screening Center, 2013).

Hit rate of the full screen: of about 370,000 compounds, about 4,800 (1.3%) were called active.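 How the source made its calls: active means inhibition above about 21% made by adding two undisclosed values (limit read from the data); inactive means the rest.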 Many of the other results were omitted from the sample, so actives are more common in it than they were.

Sequence of Protein arginine N-methyltransferase 1 (Homo sapiens) (Q99873 whole entry, looked up): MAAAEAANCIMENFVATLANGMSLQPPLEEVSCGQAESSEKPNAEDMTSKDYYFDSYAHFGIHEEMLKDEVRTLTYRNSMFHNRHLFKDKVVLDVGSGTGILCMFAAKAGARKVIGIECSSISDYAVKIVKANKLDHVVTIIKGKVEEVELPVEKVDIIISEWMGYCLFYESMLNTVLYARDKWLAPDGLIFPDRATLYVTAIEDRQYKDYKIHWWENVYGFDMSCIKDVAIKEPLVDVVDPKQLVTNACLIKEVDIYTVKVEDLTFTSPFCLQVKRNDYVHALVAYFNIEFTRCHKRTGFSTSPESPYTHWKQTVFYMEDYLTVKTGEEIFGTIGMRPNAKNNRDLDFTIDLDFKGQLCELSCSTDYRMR

The experiment addresses Protein arginine N-methyltransferase 1 (Homo sapiens) (UniProt Q99873). As to the kind of experiment: human PRMT1 activity-probe blockers – biochemical, fluorescence polarization, primary screen (AID 652257). To be noted: recombinant PRMT1, activity-based probe fluorescence polarization; at 2.79 µM; stronger effect = higher value.
In the case of `NC(=O)C1(N2CCCC2)CCN(Cc2ccccc2)CC1`, the inhibition is 2.71% (inactive). With `CN(C)[C@H]1CCN(c2cccc3c2S(=O)(=O)N2CC[C@H](C2)O3)C1` the figure was 0.28% (inactive); with `NS(=O)(=O)c1ccc(NC(=S)NC(=O)c2cccnc2)cc1`, 0.33% (inactive). `CN(CC(=O)NC1CCCC1)S(=O)(=O)c1cnc[nH]1`: the inhibition was -5.5% (inactive). With `O=C(Nc1ccc(S(=O)(=O)N2CCOCC2)cc1)c1ccc2ncsc2c1` the figure was 22.4% (active); with `COc1ccc2c(c1)N(C)/C(=C1/SC(=S)N(NC(C)=O)C1=O)S2`, -3.82% (inactive); with `CC(=O)c1ccc(Cc2ncc(C(F)(F)F)cc2Cl)s1`, 1.39% (inactive). With `CCN(CC)S(=O)(=O)c1cccc(-c2n[nH]c(=S)n2/N=C/c2ccc(C(=O)OC)cc2)c1` the figure was 31.9% (active); with `CCOC(=O)[C@]12CCCCC/C=C\1N(Cc1ccc(OC)cc1)C(=O)[C@H]2CC(=O)NCc1ccc(C)o1`, 11.7% (inactive); with `COc1ccccc1-c1c(C#N)c(N)nc2c1CCC2`, -2.76% (inactive). With `Cc1cccc(C)c1NC(=O)C(c1ccc(C(F)(F)F)cc1)n1c(=O)c(-c2ccco2)nc2ccccc21` (centres undefined) the figure was 23.1% (active); with `CCOC(=O)c1cnc(SCC(=O)Nc2ccccc2C(=O)OC)nc1N`, -1.74% (inactive).

In the case of `O=C(CSc1nc2ccccc2n1Cc1ccccc1)NNC(=S)Nc1ccccc1`, the inhibition is 1.31% (inactive).

With `O=C(COC(=O)Cc1ccc(F)cc1)Nc1cc(S(=O)(=O)N2CCOCC2)ccc1N1CCCC1`, the inhibition was -0.54% (inactive). For the compound `Cc1c(NC(=O)CCCOc2ccccc2)cccc1[N+](=O)[O-]`, the inhibition is 2.67% (inactive). With `Cc1cc2nc(-c3ccco3)c(Cc3cccc(F)c3)n2c(C)c1Br` the figure was 36.5% (active); with `CCC(=O)N(Cc1cc2ccccc2[nH]c1=O)c1ccc(OC)cc1`, 1.11% (inactive).

With `CC1CCN(C(=S)c2cccc(O)c2)CC1`, the inhibition was 3% (inactive). With `O=c1/c(=C/c2ccc(CNS(=O)(=O)c3ccccc3)o2)sc2n1CCN=2` the figure was 42.5% (active); with `Nc1[nH]c(/C=C2/CCCCC2n2[nH]c(=O)n(-c3ccccc3)c2=O)c(Cc2ccccc2)[n+]1Cc1ccccc1` (centres undefined), -2.27% (inactive); with `O=C(N1CCOCC1)N1CC[C@H]2[C@H](CCCN2Cc2ccc(F)cc2)C1`, 5.12% (inactive). With `Oc1ccc(N2CCN(C(=S)NCc3ccccc3)CC2)cc1` the figure was 23.4% (active).

Regarding `COc1ccc(C2CC=C(C(=O)O)C(c3ccccc3F)N2S(=O)(=O)c2ccc(C)cc2)cc1OC` (centres undefined), the inhibition was -1.02% (inactive). With `COC1=C[C@H](C(=O)NCCNC(C)=O)[C@H](C)[C@@H](c2ccccc2)CC1=O` the figure was 0.29% (inactive).

On to `CCOC(=O)c1ccc(N2C(=O)CC(N3CCN(C(=O)c4ccccc4)CC3)C2=O)cc1` (centres undefined), for which the inhibition is -1.22% (inactive). With `Cc1nnc(SC(C(=O)Nc2cc(Cl)cc(Cl)c2)c2ccccc2)[nH]c1=O` (centres undefined) the figure was 11.5% (inactive).

Regarding `C=CCN1[C@@H](Cc2ccccc2)COc2cccc(N3CCSCC3)c2S1(=O)=O`, the inhibition is 2.18% (inactive). With `Cc1cccc(NC(=O)CSC(N)=O)c1C` the figure was 35.8% (active); with `CN(CCc1ccccc1)C(=O)Cn1nc(-c2ccccc2)ccc1=O`, -1.41% (inactive). With `COc1c(Br)cc2c(C)c(C(=O)N3CCOCC3)oc2c1Br` the figure was -2.82% (inactive); with `COc1nc(NCc2ccc(Cl)cc2)nc(OC)n1`, -0.93% (inactive); with `COC(=O)C1CN(Cc2cn(Cc3ccc(F)cc3)nn2)CCS(=O)(=O)N1Cc1ccc(Cl)cc1` (centres undefined), -0.68% (inactive). On to `CCN(CC)C(=O)CC[C@@H]1CC[C@]2(CCCN(S(=O)(=O)C3CCCCC3)C2)O1`, for which the inhibition was 8.38% (inactive). With `O=C(CN1CCN(S(=O)(=O)c2cc(Cl)ccc2Cl)CC1)c1ccc(O)c(O)c1` the figure was 18.9% (inactive). As for `COc1ccc(NC(=O)c2ccc(C#CC(C)(C)O)cc2)cc1`, the inhibition was 25.5% (active).

In the case of `O=S1(=O)c2c(cccc2N2CCSCC2)Oc2ccccc2CN1Cc1cn(Cc2ccc(F)cc2)nn1`, the inhibition is -0.69% (inactive). With `Cc1cc(C)nc(NC(=S)N2CCN(c3ccc(C(F)(F)F)cn3)CC2)c1` the figure was 7.93% (inactive); with `NC(=O)C1(N2CCCCC2)CCN(C2CC(=O)N(Cc3ccc(N4CCCC4=O)cc3)C2=O)CC1` (centres undefined), 41.5% (active); with `CCN(CC)C(=O)CC[C@H]1CC[C@]2(CCCN(Cc3ccc(Cl)cc3)C2)O1`, -4.34% (inactive). With `COc1ccccc1Oc1ccc(N/C=C2/CCCC2=O)cc1` the figure was -1.7% (inactive). With `S=c1[nH]nc(-c2ccccc2)n1/N=C/c1c[nH]c2ccccc12` the figure was 25.5% (active); with `COc1ccccc1S(=O)(=O)c1c(C)cc(C)[nH]c1=O`, -5.06% (inactive).

As for `CC1=CC(C)(C)NC(=S)N1c1ccccc1`, the inhibition is 3.18% (inactive).

Take `CCCC(NC(=O)c1ccccc1)c1nc2ccccc2n1Cc1ccc(C(=O)OC)o1` (centres undefined): the inhibition is -1.43% (inactive). With `COC(=O)c1ccc(/C=N/N2C(C)CCCC2C)cc1` (centres undefined) the figure was -0.34% (inactive); with `Cc1sc(NC(=O)c2ccc3ncsc3c2)c(C(N)=O)c1C`, 33.8% (active). With `CN1CCN(C(=O)c2cnn(-c3ccccc3)c2NC(=O)c2ccc([N+](=O)[O-])cc2)CC1` the figure was 4.06% (inactive); with `COc1cc(/C=C/C(=O)n2cnc3ccccc32)cc(OC)c1OC`, 5.15% (inactive). With `Cc1c(C(C)CCCO)oc(=O)c2c1Oc1c(C)c(C(C)C[C@@H](C)O)oc(=O)c1C2` (some centres undefined) the figure was 1.8% (inactive). With `OCCN1CCN(C(=S)c2ccc(-c3ccccc3)cc2)CC1`, the inhibition was 32% (active).

Turning to `CCOC(=O)c1cc2c(ccn2C)n1CC(=O)N1CCC(C)CC1`, the inhibition is 1.01% (inactive). With `Cc1ccc2c(NC(=O)C3CC3)cccc2n1`, the inhibition was -1.46% (inactive). With `Cc1ccc2c(cnn2C(=O)CCC(=O)NC2CCCC2)c1` the figure was 3.39% (inactive); with `CCCNC(=O)C1(C)CCCN(C(=O)c2oc3ccccc3c2C)C1` (centres undefined), -2.54% (inactive); with `COC(=O)c1cccnc1NC(=S)NC(C)C`, -1.9% (inactive). With `CSc1ccc(/C=N/N2CCN(Cc3ccccc3Cl)CC2)cc1` the figure was 1.95% (inactive); with `CCCNC(=O)NCc1ccc(N2CCCC2=O)cc1`, 0.33% (inactive). With `O=C(NCCOc1cccnc1)c1ccc(OC2CCN(Cc3ccccn3)CC2)cc1` the figure was 3.52% (inactive).

For `COc1ccc(N2CCN(CCNS(=O)(=O)c3ccc(C(C)(C)C)cc3)CC2)cc1`, the inhibition was 0.09% (inactive).
